Only a selection was taken, and hits are over-represented in it overall.
FBPA Giardia inh = Giardia lamblia aldolase inhibition; A8B2U2; purified Giardia FBPA; Potency, µM (doses to about 59.6 µM), for inactives: at the highest dose activity, negative = inhibition, hits mostly inhibitors; actives 0.71% (n = 290,000); AID 2451; further: potency means the concentration at half of the fitted maximal effect; on the % scale 0 is the no-effect control and ±100 the full control effect; nearly all actives have a fitted effect of over 55% in size
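40 nM FBPA preincubated 10 min at RT with compound (up to 57.5 uM final), then substrate plus GAPDH/TPI/NAD/arsenate coupling and diaphorase/resazurin added. Fluorescence read after 20 min at RT, 525/598 nm.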
Shiga inhibitor = blocks Shiga toxin action in Vero cells; Vero cells, Shiga toxin protein synthesis inhibition reporter; inhibition, % at 38.7 µM; actives 9.2% (n = 290,000); in the data active means inhibition mostly above about 28%, no sharp cut-off; inactive means mostly below about 43%; further: 0% is about no effect
TbPYK inhibitor = T. brucei pyruvate kinase inhibition; Q57TT1; actives 0.12% (n = 410,000); TbPYK enzyme, Kinase-Glo Plus ATP luminescence, 45 min; Potency, µM (titrated, usually from 76.8 µM), for the others: at the highest dose activity, negative = inhibition, most hits filed as inhibitors; AID 624173; further: potency means the concentration at half of the fitted maximal effect; on the % scale 0 is the no-effect control and ±100 the full control effect; nearly all actives have a fitted effect of over 50% in size
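ADP (130 uM final) triggers the TbPYK reaction after compound addition; incubation is 45 min at room temperature. Kinase-Glo Plus is then added and luminescence imaged. Normalized data are fitted to concentration-effect curves.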
RE007 growth inh = less growth of the S. pombe RE007 Vpr strain; S. pombe RE007 Vpr strain, BacTiter-Glo ATP luminescence, 24 h; Potency, µM (titrated, usually from 92.2 µM), for the others: top-dose activity change, negative = less growth, actives largely listed as inhibitors; actives 0.21% (n = 360,000); active means well fitted falling curve with a large enough effect; inconclusive means small, poorly fitted or top-dose-only effect; inactive means no such curve, though single readings can be large or run the other way; further: potency means the concentration at half of the fitted maximal effect; on the % scale 0 is the no-effect control and ±100 the full control effect; nearly all actives have a fitted effect of over 50% in size
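Fission yeast RE007 carrying one integrated HIV-1 vpr copy, seeded at OD 0.01 in PMG+AL medium with 23 nL pinned compound. Grown 24 h at 30 degrees; viability read by BacTiter-Glo luminescence after 5 min.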
LmPK inh = LmPK (Leishmania mexicana) enzyme inhibition. Q27686. AID 1721. Potency, µM (doses to about 57.5 µM), inactives show at the top dose activity change, negative = inhibition, actives largely listed as inhibitors. actives 0.37% (n = 290,000). purified LmPK, Kinase-Glo ATP luminescence, 1 h; further: potency means the concentration at half of the fitted maximal effect; on the % scale 0 is the no-effect control and ±100 the full control effect
Target sequence (Q27686 whole entry, looked up): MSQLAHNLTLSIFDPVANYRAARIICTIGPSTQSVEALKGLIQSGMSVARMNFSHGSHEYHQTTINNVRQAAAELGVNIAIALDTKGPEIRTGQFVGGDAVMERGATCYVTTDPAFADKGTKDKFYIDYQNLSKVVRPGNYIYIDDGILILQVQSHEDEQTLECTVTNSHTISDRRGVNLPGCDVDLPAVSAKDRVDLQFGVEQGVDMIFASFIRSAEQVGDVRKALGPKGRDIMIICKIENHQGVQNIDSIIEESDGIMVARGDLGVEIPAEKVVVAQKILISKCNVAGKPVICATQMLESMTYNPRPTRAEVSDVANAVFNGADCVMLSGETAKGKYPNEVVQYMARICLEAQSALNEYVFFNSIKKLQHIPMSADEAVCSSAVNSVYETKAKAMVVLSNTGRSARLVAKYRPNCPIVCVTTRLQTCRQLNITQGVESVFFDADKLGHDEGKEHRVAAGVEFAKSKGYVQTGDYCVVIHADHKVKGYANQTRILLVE
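qHTS format; LmPK 0.1 nM; substrates PEP 0.5 mM and ADP 0.1 mM. One-hour room-temperature incubation, then coupled luciferase luminescence; 0.5 nM enzyme wells mark activation.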
Cycloheximide cs = affects cycloheximide protein synthesis inhibition readout, counter-screen | cell reporter, cycloheximide protein synthesis inhibition counterscreen | max response, % | actives 12% (n = 300,000) | AID 2314; in the data active means max response mostly above about 13%, no sharp cut-off; inactive means mostly below about 14%; further: read at 38.3 µM for the half of the compounds with a filed dose; 0% is about no effect
Active calls of the source: *; u = inconclusive; x = not tested or not shown. Unless noted, the call rests on the fitted dose curve; in most records, active means well fitted curve in the direction sought with a large enough effect; inconclusive means small, poorly fitted or top-dose-only effect, or another doubt; inactive means no such curve, though single readings can be large; an effect the other way counts as inactive or inconclusive.

SMILES	FBPA Giardia inh	Shiga inhibitor	TbPYK inhibitor	RE007 growth inh	LmPK inh	Cycloheximide cs
COC(=O)c1ccccc1C(=O)N1CCC(CCC(=O)NC2CC2)CC1	x	-4	0%	-2%	-1%	-2
Cc1ccc(C)c(NC(=O)CSc2c3c(nc4ccc(Cl)cc24)CCCC3)c1	x	x	5%	x	x	x
Clc1ccc(/C=N/Nc2ncnc3ccccc23)cc1Cl	-1%	90*	0%	11%	1%	26*
COc1cccc(N2C(=O)C(CC(=O)Nc3ccc(Cl)cc3)N(Cc3ccc4c(c3)OCO4)C2=O)c1 (stereo unspecified)	x	x	-1%	x	x	x
Cc1ccc(Nc2ncnc(-n3cccc3)n2)cc1Cl	-1%	80*	-1%	-3%	-6%	32*
COc1ccc(C)cc1NC(=O)c1ccc2c(c1)N(Cc1cccc(Cl)c1)C(=O)c1ccccc1S2=O (stereo unspecified)	x	x	3%	x	x	x
Clc1ccccc1OCc1nc(-c2ccccn2)no1	-6%	70*	-3%	x	u	33*
O=[N+]([O-])c1ccc(C=NNc2ccccc2)cc1	x	x	1%	89%	x	x
CSCC[C@H](NC(=O)[C@H](CO)NC(=O)[C@H](Cc1ccc(O)cc1)NC(=O)[C@@H](N)CO)C(=O)N[C@@H](CCC(=O)O)C(=O)N[C@@H](Cc1cnc[nH]1)C(=O)N[C@@H](Cc1ccccc1)C(=O)N[C@@H](CCCNC(=N)N)C(=O)N[C@@H](Cc1c[nH]c2ccccc12)C(=O)NCC(=O)N[C@@H](CCCCN)C(=O)N1CCC[C@H]1C(=O)N[C@H](C(=O)NCC(=O)N[C@@H](CCCCN)C(=O)N[C@@H](CCCCN)C(=O)N[C@@H](CCCNC(=N)N)C(=O)N[C@@H](CCCNC(=N)N)C(=O)N1CCC[C@H]1C(=O)N[C@H](C(=O)N[C@@H](CCCCN)C(=O)N[C@H](C(=O)N[C@@H](Cc1ccc(O)cc1)C(=O)N1CCC[C@H]1C(=O)N[C@@H](CC(N)=O)C(=O)NCC(=O)N[C@@H](C)C(=O)N[C@@H](CCC(=O)O)C(=O)N[C@@H](CC(=O)O)C(=O)N[C@@H](CCC(=O)O)C(=O)N[C@@H](CO)C(=O)N[C@@H](C)C(=O)N[C@@H](CCC(=O)O)C(=O)N[C@@H](C)C(=O)N[C@@H](Cc1ccccc1)C(=O)N1CCC[C@H]1C(=O)N[C@@H](CC(C)C)C(=O)N[C@@H](CCC(=O)O)C(=O)N[C@@H](Cc1ccccc1)C(=O)O)C(C)C)C(C)C)C(C)C	5%	-5	x	x	x	-4
Cc1ccc(N2CCN(c3ccc(C)cc3)C(CC(=O)O)C2=O)cc1 (stereo unspecified)	-1%	4	-4%	6%	3%	9.2*
COc1ccc(NC(=S)NNC(=O)c2cccs2)cc1	1%	46*	-13%	u	3%	27*
CCOc1ccc(C(c2c(NC(=O)c3ccccc3)sc(C)c2C)N2CCN(C)CC2)cc1 (stereo unspecified)	8%	31*	-3%	43%	-2%	16
N#C/C(=C\c1cccnc1)C(=O)Nc1ccccc1	1%	19	-6%	20%	2%	18*
CC1(C(=O)OCC(=O)Nc2nc(-c3ccc(F)c(F)c3)cs2)CC1(Cl)Cl (stereo unspecified)	4%	54*	-7%	-2%	4%	13
CCOc1ccccc1NC(=O)Cn1c(=O)n(-c2ccc(Cl)cc2)c(=O)c2oc3ccccc3c21	x	x	-3%	x	x	x
Cc1nc2ccc(S(=O)(=O)N(CC(=O)Nc3cccc(Cl)c3)Cc3ccccc3)cc2s1	x	x	9%	x	x	x
CN(C)/C=C/C(=O)c1ccc(Cl)cc1Cl	3%	11	0%	-1%	-1%	17
CCCCNC(=O)/C=C/c1cccs1	1%	48*	-1%	-70%	0%	33*
Cc1ccc(C)c(C(=O)CCC(=O)N2CCN(c3ncccn3)CC2)c1	1%	38*	12%	12%	-3%	36*
CC(/C=C/c1ccccc1)=N\NC(N)=S	-7%	52*	-3%	0%	-12%	27*
C=CCN=C(NC#N)SCc1ccccc1	1%	-15	2%	-3%	-1%	-3
Nc1nnc(Cc2ccc(Cl)cc2Cl)s1	2%	-12	7%	7%	-3%	1
CC(/C=N/NC(=O)c1cc(-c2ccc(C)o2)[nH]n1)=C\c1ccccc1	2%	-6	-1%	17%	3%	-2
CCOC(=O)CNC(=O)CSc1nccn1Cc1ccco1	-2%	-8	-2%	18%	2%	-2
COc1ccc(F)cc1S(=O)(=O)NCC(c1ccco1)S(=O)(=O)c1ccc(F)cc1 (stereo unspecified)	x	x	3%	x	x	x
SMILES	FBPA Giardia inh	Shiga inhibitor	TbPYK inhibitor	RE007 growth inh	LmPK inh	Cycloheximide cs
N#Cc1cn(-c2ccccc2)nc1-c1ccccc1	14%	25	-13%	4%	4%	21*
COc1ccc(-c2cn(Cc3ccc(C)cc3)nn2)cc1	2%	79*	1%	2%	-1%	55*
CCOC(=O)c1ccc(-c2ccc(/C=N/NC(=O)c3cncc(Br)c3)o2)cc1	5%	40*	0%	2%	1%	13*
Cc1ccsc1C(=O)OCC(=O)c1ccc[nH]1	x	x	2%	-13%	x	x
NC(=O)CSc1nnc(-c2ccc([N+](=O)[O-])cc2)o1	-1%	40	1%	-20%	-5%	19*
Cc1cccc(NC(=O)c2ccc(-c3nc(CSc4ccccc4)c(C)o3)cc2)c1C	x	x	-9%	x	x	x
CCc1ccc(NC(=O)CCn2ccnc2C)cc1	-2%	-11	-10%	-17%	9%	7
Cc1ccc(Cl)cc1NC(=O)c1sc2nc(C)c(C)c(C)c2c1N	x	x	-22%	x	x	x
Oc1ccc2c(c1)oc1cc(O)ccc12	8%	63*	-3%	16%	2%	45*
Cn1c(COc2ccccc2Br)nc2ccccc21	6%	56*	10%	-26%	-2%	44*
CCOc1ccc(NC(=O)Cn2c(=O)c(CNc3ccc(OC)cc3)cc3ccc(OC)cc32)cc1	x	x	-1%	x	x	x
Clc1ccc(Nc2ccc(NCc3ccccc3)nn2)cc1	-5%	60*	5%	13%	2%	34*
Cc1ccc2ccc(C3C(=O)c4ccccc4C3=O)nc2c1	x	x	-1%	-7%	x	x
COC(=O)Cc1c(C)c2ccc(OC(C)C)cc2oc1=O	0%	96*	5%	10%	-1%	48*
Cc1ccc(NC(=O)NCCCN2CCCC2=O)cc1Cl	12%	74*	-5%	16%	-6%	31*
Cc1nc(-c2cc(-c3ccc(Cl)cc3)no2)cs1	5%	83*	-6%	1%	-7%	52*
CN(C)S(=O)(=O)c1cccc(C(=O)Nc2ccc(Cl)cn2)c1	-3%	50*	0%	13%	9%	51*
COc1cc(C(=O)Nc2nc3ccccc3s2)ccc1OCc1c(C)noc1C	1%	12	0%	3%	3%	18*
COc1ccc(CNc2ccnc(-c3ccccc3CN(C)C)n2)c(OC)c1	6%	x	x	x	x	x
Cc1ccc(-c2cc3c(N4CCN(c5cc(C)ccc5C)CC4)nccn3n2)cc1	x	x	-3%	x	x	x
O=C(c1ccc(Cl)cc1Cl)n1nnc2ccccc21	2%	-3	x	x	x	2
COc1cc(NC(=O)c2c(OC)cccc2OC)ccc1NC(=O)c1cc2ccccc2o1	4%	x	-1%	-6%	-2%	22*

Screens deposited in PubChem BioAssay by National Center for Advancing Translational Sciences (NCATS).
